Source: PubChem (National Center for Advancing Translational Sciences (NCATS))
This is one part of a sample in which hits are shown more often than they occur.
PI5P4Ka inh = qHTS for Inhibitors of phosphatidylinositol 5-phosphate 4-kinase (PI5P4K); max response, %; AID 652105, 2013; PI5P4Kalpha enzyme, ADP-Glo luminescence, 60 min; hits give low values; hit rate 1.2% among 330,000; active = max response of -50% or lower; inconclusive = between -30% and -50%; inactive = -30% or higher; note: value at the top dose of about 77 µM
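Luminescence from ADP-Glo served as readout of PI5P4Kalpha activity in a qHTS format. Reaction: enzyme, substrate, compound, ATP at 5 microM final, 60 min at RT.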
PGK inhibitor = qHTS Assay to Find Inhibitors of Phosphoglycerate Kinase; Phosphoglycerate kinase, glycosomal (Trypanosoma brucei brucei), P07378; Potency, µM (top dose mostly 57.5 µM), inactives show at the top dose activity change, negative = inhibition, actives largely listed as inhibitors; PGK/GAPDH coupled, Kinase-Glo luminescence, 60 min; hit rate 0.043% among 380,000; note: potency is the fitted concentration of half-maximal effect; nearly all actives have a fitted effect of over 60% in size
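Recombinant glycosomal PGK reaction used 1,3-bisphosphoglycerate generated in-well by GAPDH (100nM final) in 100mM TEA pH 7.6, 5mM MgCl2, 0.01% Tween-20. After 60 minutes at room temperature, ATP was read by Kinase-Glo Plus luminescence end-point.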
Tb PFK inh = qHTS Assay to Find Inhibitors of T. brucei phosphofructokinase; T. brucei PFK, ADP-Glo luminescence; ATP-dependent 6-phosphofructokinase (Trypanosoma brucei brucei), O15648; Potency, µM (highest dose often 57.5 µM), for the others: at the top dose activity, negative = inhibition, actives largely listed as inhibitors; hit rate 0.17% among 330,000;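 note: potency is the fitted concentration of half-maximal effect; 0% = uninhibited 1x PFK enzyme wells and -100% = no-enzyme wells; nearly all actives have a fitted effect of over 60% in size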
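PFK 1.25 nM, F6P 0.5 mM, ATP 0.1 mM, 0.1 M TEA pH 8.0, 5 mM MgCl2, 0.01% Tween20, 0.1% BSA; 45 min RT. ADP-Glo readout. qHTS titration up to 57 uM; curves fitted, compounds curve-classed.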
Pin1 inh = qHTS Assay to Find Inhibitors of Pin1. Peptidyl-prolyl cis-trans isomerase NIMA-interacting 1 (Homo sapiens), Q13526. Pin1 FP peptide displacement, HiFluor488, 10 min. Potency, µM (highest dose often 115 µM), for the others: top-dose activity, negative = inhibition, hits mostly inhibitors. hit rate 0.009% among 390,000; active = well fitted inhibition curve with a large enough effect in the polarisation, with a control signal flat, not every such curve was filed as active; inconclusive = small, poorly fitted or top-dose-only effect, or effect the other way, or a change in a side signal; inactive = no such curve, though single readings can be large or run the other way; the % refers to the polarisation; note: potency is the fitted concentration of half-maximal effect
Target sequence (Q13526 whole entry, looked up): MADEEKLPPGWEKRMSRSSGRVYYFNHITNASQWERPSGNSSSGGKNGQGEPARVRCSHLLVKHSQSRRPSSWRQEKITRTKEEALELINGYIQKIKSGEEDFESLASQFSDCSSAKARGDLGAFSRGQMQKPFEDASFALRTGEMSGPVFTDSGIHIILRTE
PI4K2A inh = qHTS for small molecular inhibitors of PI4K2A; Phosphatidylinositol 4-kinase type 2-alpha (Homo sapiens), Q9BTU6; purified PI4K2A, ADP-Glo luminescence, 1 h; hits give low values; activity change, negative = inhibition, % at 76.9 µM; hit rate 0.13% among 420,000; in the data active = activity change below about -50%; inconclusive = mostly about -30% to -49%;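 note: -100% = wells without enzyme as full effect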
Target sequence (Q9BTU6 whole entry, looked up): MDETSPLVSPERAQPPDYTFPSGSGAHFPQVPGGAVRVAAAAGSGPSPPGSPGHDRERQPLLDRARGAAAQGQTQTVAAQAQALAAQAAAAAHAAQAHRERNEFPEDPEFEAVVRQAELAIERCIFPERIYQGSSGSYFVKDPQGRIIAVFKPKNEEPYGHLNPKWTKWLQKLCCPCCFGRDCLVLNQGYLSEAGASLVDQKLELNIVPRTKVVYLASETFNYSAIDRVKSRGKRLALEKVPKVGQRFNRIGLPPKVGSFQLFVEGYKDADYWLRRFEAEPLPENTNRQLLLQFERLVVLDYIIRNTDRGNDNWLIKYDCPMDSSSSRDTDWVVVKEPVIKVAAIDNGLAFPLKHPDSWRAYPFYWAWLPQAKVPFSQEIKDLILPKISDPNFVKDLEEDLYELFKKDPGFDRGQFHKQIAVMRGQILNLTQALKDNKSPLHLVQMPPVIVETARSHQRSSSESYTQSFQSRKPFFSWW
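In this quantitative HTS, ADP production by PI4K2A was quantified luminescently after 1 h at ambient temperature; 100 microM adenosine served as plate-quality control.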
* = called active by the depositor; i = inactive; ? = inconclusive; nt = not tested or not shown. Unless noted, calls come from the whole dose curve; as a rule, active = well fitted curve in the direction sought with a large enough effect; inconclusive = small, poorly fitted or top-dose-only effect, or another doubt; inactive = no such curve, though single readings can be large; an effect the other way counts as inactive or inconclusive. Unless noted, % is set by controls: 0 for no effect and ±100 for the full control effect.

SMILES	PI5P4Ka inh	PGK inhibitor	Tb PFK inh	Pin1 inh	PI4K2A inh
Cc1ccc(OCC(=O)NNC(=S)NC(=O)c2ccc(Br)o2)c(C)c1	-13.3	4.0%	0.9%	-1.1%	1.5
CCOc1ccc(NC(=O)CN(C)C(=O)c2csc3c2CCCC3)cc1OCC	3.7	-5.3%	8.2%	-10.6%	0.3
Cc1nc2cc(-c3ccsc3-n3c(C)ccc3C)[nH]n2c(=O)c1Cl	?	-9.2%	?	?	-27.7
CC(NC(=O)OCc1ccccc1)C(=O)Oc1cc2oc(=O)cc(-c3ccccc3)c2cc1Cl (stereo unspecified)	-61.8*	-0.4%	5.8%	-11.3%	4.0
Cc1cccc(-c2nnc(SCCC(=O)O)o2)c1	nt	-29.8%	nt	4.3%	-59.7*
O=S(=O)(Nc1ccc(N=Nc2ccc(O)c3ccccc23)cc1)c1ccccc1	-19.7	-2.6%	-5.1%	12.2%	-9.5
O=C(NN1C(=O)/C(=C/c2ccc(O)c([N+](=O)[O-])c2)SC1=S)c1ccccc1Cl	-79.1*	-8.7%	-0.4%	?	-14.5
Cc1cccc2sc(NNC(=O)c3cc(=O)c4ccccc4o3)nc12	-52.0*	-13.7%	-14.0%	23.0%	-4.8
O=C(CCCN1C(=O)/C(=C/c2ccccc2Cl)SC1=S)N1CCCC1	0.7	-11.4%	3.6%	52.8%	4.6
COc1ccc(S(=O)(=O)NCCCO)cc1-c1nnc2c3ccccc3c(C)nn12	nt	-0.2%	nt	0.3%	1.0
CC(C)Cc1nn2c(N)c(/C=C3\C=Nc4ccccc43)c(=O)nc2s1	-0.4	i	2.8%	?	3.8
O=C(CN1CCN(C(c2ccccc2)c2ccccc2)CC1)N1CCOCC1	nt	nt	-1.5%	-10.9%	-3.5
O=C(CSc1nc(-c2ccc(F)cc2)nc2c1Cc1ccccc1O2)Nc1ccc(C(=O)O)cc1	-28.3	15.8µM*	?	?	-1.1
O=C(/C=C/c1ccco1)c1cccc([N+](=O)[O-])c1	-72.9*	-4.2%	nt	?	-21.9
C[C@@H]1C=C(C(=O)NCc2nc3ccccc3[nH]2)O[C@H](OCc2ccc(CO)cc2)C1	-11.5	-4.9%	2.2%	-8.3%	-6.0
Fc1ccc(-c2csc(=S)[nH]2)cc1	-51.3*	i	-9.4%	-10.2%	-1.8
O=C(NNc1cccc(Cl)n1)c1ccccc1CC[N+](=O)[O-]	-78.1*	0.0%	1.8%	-15.3%	-2.7
CCOC(=O)CSc1nnc(-c2ccccc2)o1	-8.1	-9.9%	-3.5%	-5.7%	-2.3
CCc1nnc(N/N=C/c2cc(Br)c(O)cc2O)n1N	-69.0*	-6.2%	-13.1%	-15.7%	?
O=C(NNC1=Nc2cccc3cccc1c23)c1ccccc1Br	-4.7	-4.3%	12.8%	-0.7%	1.1
CCOc1cc(/C=C2\C(=N)N3N=C(C)SC3=NC2=O)ccc1OCCOc1cccc(OC)c1	-2.8	-6.6%	2.2%	33.5%	2.8
Cc1oc2c(c1C(=O)c1ccccc1)C(=O)C(=O)c1ccccc1-2	-10.3	-19.7%	1.3%	?	-63.8*
COc1cccc(/C=N/NC(=S)Nc2cccc(C(=O)O)c2)c1O	-60.2*	-13.1%	4.7%	-6.8%	-15.5
O=C(O)c1ccc(N=c2oc3cc(O)ccc3cc2C(=O)NCc2ccccc2)cc1	-78.2*	-8.7%	-8.2%	?	-16.1
Oc1nc(Nc2ccc(F)cc2)sc1/C=C1\C=Nc2ccccc21	?	-1.6%	0.3%	-12.5%	-1.4
SMILES	PI5P4Ka inh	PGK inhibitor	Tb PFK inh	Pin1 inh	PI4K2A inh
CC1=C(C(=O)OC(C)C)C2(O)C(=O)c3ccccc3C2(O)N1 (stereo unspecified)	5.0	-3.4%	-7.5%	2.3%	-22.1
O=C(COc1ccccc1Cl)Nc1ccc(C(=O)O)cc1NC(=O)COc1ccccc1Cl	-64.3*	-7.1%	-6.7%	-14.2%	2.3
N#Cc1c(-c2cccc(Br)c2)cc(-c2ccco2)[nH]c1=O	-61.6*	-6.9%	1.7%	?	-25.8
Cc1ccc(/C=C/c2nc3ccccc3[nH]2)o1	-66.0*	-24.9%	-19.6%	?	-11.9
CCOC(=O)c1[nH]c2c(c1C)C(=O)CC(c1ccco1)C2 (stereo unspecified)	-67.5*	-11.3%	?	?	-14.6
COCCNC(=O)/C(C#N)=C/c1cc(Br)c(O)c(OC)c1	?	-7.0%	-6.6%	24.9%	-4.1
O=C(O)CCCCn1c(SCC(=O)Nc2ccccc2C(F)(F)F)nc2ccsc2c1=O	-99.2*	-3.8%	-1.2%	-0.4%	4.7
CC(=O)NC(=S)Nc1ccc(NC(=S)NC(=O)/C=C/c2ccco2)cc1	-17.4	-4.5%	18.8%	?	?
O=C1Nc2cc(C(=O)NCCCN3CCOCC3)ccc2S/C1=C/c1cccc(Cl)c1	-50.9*	-3.0%	5.5%	-15.2%	0.6
COc1cccc(NC(=O)CSc2nnc(CNC(=O)c3ccco3)n2C)c1	-2.3	-6.4%	-8.2%	-5.8%	4.2
Cc1cc(/C=C2\SC(=S)NC2=O)c(C)n1-c1ccc(O)cc1	-83.1*	-1.1%	-13.1%	?	-1.9
Cc1nc(NC(=O)c2ccccc2)sc1-c1cc(C(=O)N2CCOCC2)nn1CCO	2.3	nt	nt	nt	3.9
COc1ccc(OC)c(S(=O)(=O)CC(=O)c2cc3ccc(OC)cc3oc2=O)c1	-7.3	i	0.0%	3.5%	-0.2
O=C(O)C(O)c1ccco1 (stereo unspecified)	-60.3*	14.1µM*	4.78µM*	?	-9.0
COc1ccc(/C=N/N=C2/NC(=O)C(CC(=O)O)S2)cc1OCc1ccccc1Cl (stereo unspecified)	?	?	22.5%	5.1%	0.6
COc1cc(/C=C/[N+](=O)[O-])ccc1OCc1cccc(C(=O)O)c1	-54.6*	?	?	28.2µM*	-51.0*
Cc1cccc(C)c1OCC(=O)N/N=C/C=C/c1ccco1	-12.3	-5.2%	-0.1%	4.6%	-3.0
O=c1cc2oc3cc(O)c(O)cc3c(-c3ccccc3O)c-2cc1O	-87.9*	?	?	?	-8.1
Cc1ccc(-n2c(SCC(=O)Nc3ccc(S(=O)(=O)Nc4cc(C)nc(C)n4)cc3)nnc2-c2cccs2)cc1	nt	nt	nt	nt	-5.1
Cc1ccc(C(=O)CC2(O)C(=O)Nc3ccccc32)s1 (stereo unspecified)	-54.5*	i	2.3%	-1.7%	-0.4
Cc1ccc(/C=C/c2nc3ccccc3[nH]2)cc1	nt	?	nt	-4.8%	-66.5*
O=C(COc1ccccc1Cl)Nc1ccccc1C(=O)Nc1cccc(C(=O)O)c1	-2.5	-3.1%	?	-3.9%	-0.7
